# Experimental data as given in PubChem BioAssay AID1835 (Johns Hopkins Ion Channel Center, 2009).
# In all, about 2,400 compounds went through this assay and about 750 (31%) were called active. This is one part of the list. Unmarked numbers belong to inactive results.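 How the source made its calls: active means median signal gain over dofetilide-blocked control wells reaching their mean plus 3 SD, so readout 1 at least 0; inactive means the rest.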
# Target: Voltage-gated inwardly rectifying potassium channel KCNH2 (Homo sapiens) (UniProt Q12809)
# Sequence (Q12809 whole entry, looked up): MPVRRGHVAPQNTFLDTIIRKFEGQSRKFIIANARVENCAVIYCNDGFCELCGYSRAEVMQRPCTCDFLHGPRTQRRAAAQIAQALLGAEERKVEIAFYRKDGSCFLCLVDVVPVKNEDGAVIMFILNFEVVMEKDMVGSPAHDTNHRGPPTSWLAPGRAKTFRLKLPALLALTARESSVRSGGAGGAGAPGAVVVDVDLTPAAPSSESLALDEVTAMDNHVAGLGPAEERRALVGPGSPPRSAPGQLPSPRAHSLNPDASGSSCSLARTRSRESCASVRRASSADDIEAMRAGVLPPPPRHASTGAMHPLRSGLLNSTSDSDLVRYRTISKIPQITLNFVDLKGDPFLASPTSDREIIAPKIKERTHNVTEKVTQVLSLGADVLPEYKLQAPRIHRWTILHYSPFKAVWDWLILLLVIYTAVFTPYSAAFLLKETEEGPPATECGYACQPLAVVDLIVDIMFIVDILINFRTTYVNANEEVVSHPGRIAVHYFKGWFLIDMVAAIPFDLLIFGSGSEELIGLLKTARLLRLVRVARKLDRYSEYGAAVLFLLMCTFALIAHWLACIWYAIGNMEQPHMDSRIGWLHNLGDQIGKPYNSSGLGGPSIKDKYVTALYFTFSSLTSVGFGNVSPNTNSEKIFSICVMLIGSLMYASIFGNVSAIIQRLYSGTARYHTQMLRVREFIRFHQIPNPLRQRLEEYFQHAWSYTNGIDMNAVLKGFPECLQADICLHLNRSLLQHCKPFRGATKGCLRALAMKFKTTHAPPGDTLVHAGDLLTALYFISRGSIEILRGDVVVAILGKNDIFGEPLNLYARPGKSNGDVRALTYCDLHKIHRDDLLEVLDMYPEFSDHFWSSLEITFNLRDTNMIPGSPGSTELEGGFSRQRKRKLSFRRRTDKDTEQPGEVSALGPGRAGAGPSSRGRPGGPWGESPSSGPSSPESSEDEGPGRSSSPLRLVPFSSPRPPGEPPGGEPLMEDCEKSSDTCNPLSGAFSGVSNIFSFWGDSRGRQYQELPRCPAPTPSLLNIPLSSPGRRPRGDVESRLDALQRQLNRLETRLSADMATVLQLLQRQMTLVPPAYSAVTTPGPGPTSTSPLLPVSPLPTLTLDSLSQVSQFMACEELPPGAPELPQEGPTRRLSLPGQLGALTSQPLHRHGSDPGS
# Assay: hERG protection against dofetilide inhibition, confirmation, cell-based, thallium flux, duplicate retest, dofetilide IC70 (AID 1835)
# Details: hERG cell line, FluxOR thallium flux, dofetilide-blocked; at 10 µM; stronger effect = higher value
row,Structure (SMILES),"activity increase over dofetilide control, less the hit threshold"
1,Cc1ccc(-n2nc(C)c3c2OC(N)=C(C#N)C3c2ccoc2)cc1 (stereo unspecified),-19%
2,CCCn1nnnc1NC(=O)c1cc(Cl)ccc1Cl,-8%
3,CNC(=O)COC(=O)c1cccc(S(=O)(=O)N2CCN(c3ccc(F)cc3)CC2)c1,-20%
4,O=C(COC(=O)c1cc(NS(=O)(=O)c2cccs2)ccc1O)Nc1cc(Cl)ccc1Cl,-4%
5,COc1cccc(NC(=O)c2cncs2)c1,-13%
6,CCOC(=O)C1CCN(C(=O)CCS(=O)(=O)c2ccc3c(c2)CCN3C(=O)CC)CC1,-17%
7,Cc1[nH]c(-c2ccccn2)nc(=S)c1Cl,61% (active)
8,CCOC(=O)C1=C(c2ccccc2)NC(=O)NC1c1ccc(O)c(Cl)c1 (stereo unspecified),5% (active)
9,Cc1cc(C)c2nc(NC(=O)CN3C(=O)NC4(CCCC4)C3=O)sc2c1,-10%
10,COc1cc(OC)cc(C(=O)NC(=S)N2CCCCCC2)c1,-12%
11,Cn1cc(CCC(=O)N2CCCC(Nc3ccc(F)cc3)C2)cn1 (stereo unspecified),-13%
12,O=C(NC(=S)Nc1nc(-c2cccc([N+](=O)[O-])c2)cs1)c1ccccc1Cl,-1%
13,CCOC(=O)N1CCN(C(=O)CSc2nc3c([nH]c4ccccc43)c(=O)n2CC)CC1,0%
14,O=C(CSc1nc(-c2ccccc2)nc2ccc(F)cc12)Nc1cccc(C(=O)O)c1,-23%
15,CC(C)(C)c1ccc(C(=O)NC(=S)N2CCCCCC2)cc1,16% (active)
16,S=c1[nH]cnc2scc(-c3ccc(Cl)cc3)c12,22% (active)
17,Cc1cccc(OCC(=O)NC(=S)N2CCCc3ccccc32)c1,-10%
18,CC1=C(C#N)C(Nc2cc(C)ccn2)(C(F)(F)F)C(=O)N1 (stereo unspecified),-10%
19,COC(=O)Sc1nnc(-c2ccc(Br)cc2)o1,-2%
20,Cc1ccc(O)c(C(=O)CC(=O)c2ccccc2Cl)c1,-2%
21,Cc1sc2nc[nH]c(=S)c2c1-c1ccccc1,36% (active)
22,S=c1nc(-c2ccccc2)c(-c2ccccc2)n[nH]1,-9%

row,Structure (SMILES),"activity increase over dofetilide control, less the hit threshold"
1,O=C(Nc1ccc(Cl)cc1Cl)c1n[nH]c(Cn2cncn2)n1,-1%
2,O=C(c1cccs1)N1CCN(C23CC4CC(CC(C4)C2)C3)CC1,-21%
3,Cc1nnc(SCC(=O)Nc2nccs2)n1N,-22%
4,O=C(OCCNc1ccc(C(F)(F)F)cc1[N+](=O)[O-])c1cc2ccccc2oc1=O,-10%
5,COc1ccc(C(=O)NNC(=O)C(=O)Nc2ccc(C)c(Cl)c2)cc1,86% (active)
6,O=C(NC1CCCC1)C(c1ccncc1)N(Cc1ccccc1F)C(=O)c1csnn1 (stereo unspecified),-1%
7,CCn1ccnc1CN1CCCC(CO)(Cc2cccc(OC)c2)C1 (stereo unspecified),-11%
8,Cc1cccc(NC(=S)NC(=O)c2ccco2)c1C,52% (active)
9,COc1cccc(OC)c1OCCOCCN1CCN(C)CC1,-17%
10,S=c1nc(-c2ccc(Br)cc2)[nH]c2ccccc12,50% (active)
11,CCn1c(=O)c(-[n+]2ccccc2)c(O)c2ccccc21,-15%
12,Cc1cc(C)c(-c2c(O)c3c(n(C)c2=O)CC(C)(C)CC3=O)c(C)c1,-16%
13,CNc1nc(N)nc(OC(C(F)(F)F)C(F)(F)F)n1,-24%
14,CC1=NN(c2nc(-c3ccccc3)cs2)C(=O)C1N=Nc1ccccc1 (stereo unspecified),-31%
15,O=C(Nc1cc(Cl)ccc1O)C1CC(c2ccccc2Cl)=NO1 (stereo unspecified),-1%
16,COc1ccc2c(C(=O)CN3CCN(c4ccccc4)CC3)c[nH]c2c1,-10%
17,COc1cccc(-c2nnc(Nc3nc4c(F)cccc4s3)o2)c1,9% (active)
18,COc1ccc(OCC(=O)NNC(=O)C(=O)Nc2cc(OC)ccc2OC)cc1,8% (active)
19,O=C1C(c2ccccc2)C(c2ccccc2)NC(c2ccccc2)C1c1ccccc1 (stereo unspecified),-17%
20,Cc1ccc(NC(=O)c2c([N+](=O)[O-])c(C(C)(C)C)nn2C)cc1,-1%
21,Cc1ccccc1Cn1nc(C)c(NC(=O)c2ccccc2)c1C,25% (active)
22,COc1ccc(-c2cn3nc(SCC(=O)NC4CCCCC4)ccc3n2)cc1,-2%

row,Structure (SMILES),"activity increase over dofetilide control, less the hit threshold"
1,CN(C)c1oc(-c2ccccc2)nc1C#N,-17%
2,CN(C)NC(=O)C(NC(=O)c1ccc(N)cc1)C12CC3CC(CC(C3)C1)C2 (stereo unspecified),-10%
3,C=CCNC(=O)COc1ccc(Oc2ccccc2)cc1,-6%
4,Cc1cccc(NC(=O)CN2C(=O)S/C(=C\c3cccn3-c3cccc(C(=O)O)c3)C2=O)c1,7% (active)
5,CCc1nnc(NC(=O)c2c(C)nn(-c3ccccc3)c2Cl)s1,-16%
6,COC(=O)C1=C(C)N(CC2CCCO2)C(=O)/C1=C\c1ccc(O)cc1 (stereo unspecified),8% (active)
7,COc1ccccc1C(=O)NNC(=O)C(=O)Nc1ccc(C)c(Cl)c1,99% (active)
8,O=C(Cc1ccccc1)Nn1c(-c2ccccc2)nc2ccccc2c1=O,-15%
9,CCOc1ccc(/C=C2\CCc3ccccc3C2=O)cc1,-13%
10,CCOc1cc(-n2ncc(C#N)c2N)nc(SC)n1,-12%
11,COc1cc(/C=C2/C(=O)NN(c3ccccc3)C2=O)cc(Br)c1O,-25%
12,O=C(O)c1ccc(Cl)cc1Nc1nc2cc(Cl)ccc2o1,10% (active)
13,Cc1onc(-c2ccccc2Cl)c1C(=O)NC(=S)Nc1ccc(C(C)C)cc1,-20%
14,O=C(COc1ccccc1)Nc1ccc(S(=O)(=O)Nc2ccccn2)cc1,-18%
15,COc1ccccc1C(=O)NNC(=O)C(=O)Nc1cccc(Cl)c1C,100% (active)
16,O=C(NC(=S)Nc1ccccc1)c1ccc(Br)o1,5% (active)
17,O=C(N/C(=C/c1ccc2c(c1)OCO2)C(=O)N1CCOCC1)c1cccs1,-18%
18,COC(=O)c1ccc(Oc2ccc(S(=O)(=O)N3CCCCC3)cc2N)cc1,-12%
19,C[n+]1ccccc1/C=C/c1ccc(C#N)cc1,6% (active)
20,Oc1c(Cl)cc(CN2CCCCC2)c2cccnc12,-6%
21,CCOC(=O)c1nnn(CC(=O)Nc2cccc(F)c2)c1C(=O)OCC,-1%
22,COC(=O)c1ccc(C2C(C#N)=C(N)Oc3cc(O)ccc32)cc1 (stereo unspecified),69% (active)
